# A selection: hits, their analogues and other compounds. The true share with any hit is near 2.3%.
# TRPV1 PAM = human TRPV1 potentiation | TRPV1-expressing cells, Fluo-8 calcium influx, capsaicin EC20 potentiation | potentiation, % at 8.33 µM | AID 540277 | 320,000 tested, 0.02% active; in the data active means potentiation above about 80%; inconclusive means between about 30% and that limit; further: 0% is about no effect
# Target sequence (Q8NER1 whole entry, looked up): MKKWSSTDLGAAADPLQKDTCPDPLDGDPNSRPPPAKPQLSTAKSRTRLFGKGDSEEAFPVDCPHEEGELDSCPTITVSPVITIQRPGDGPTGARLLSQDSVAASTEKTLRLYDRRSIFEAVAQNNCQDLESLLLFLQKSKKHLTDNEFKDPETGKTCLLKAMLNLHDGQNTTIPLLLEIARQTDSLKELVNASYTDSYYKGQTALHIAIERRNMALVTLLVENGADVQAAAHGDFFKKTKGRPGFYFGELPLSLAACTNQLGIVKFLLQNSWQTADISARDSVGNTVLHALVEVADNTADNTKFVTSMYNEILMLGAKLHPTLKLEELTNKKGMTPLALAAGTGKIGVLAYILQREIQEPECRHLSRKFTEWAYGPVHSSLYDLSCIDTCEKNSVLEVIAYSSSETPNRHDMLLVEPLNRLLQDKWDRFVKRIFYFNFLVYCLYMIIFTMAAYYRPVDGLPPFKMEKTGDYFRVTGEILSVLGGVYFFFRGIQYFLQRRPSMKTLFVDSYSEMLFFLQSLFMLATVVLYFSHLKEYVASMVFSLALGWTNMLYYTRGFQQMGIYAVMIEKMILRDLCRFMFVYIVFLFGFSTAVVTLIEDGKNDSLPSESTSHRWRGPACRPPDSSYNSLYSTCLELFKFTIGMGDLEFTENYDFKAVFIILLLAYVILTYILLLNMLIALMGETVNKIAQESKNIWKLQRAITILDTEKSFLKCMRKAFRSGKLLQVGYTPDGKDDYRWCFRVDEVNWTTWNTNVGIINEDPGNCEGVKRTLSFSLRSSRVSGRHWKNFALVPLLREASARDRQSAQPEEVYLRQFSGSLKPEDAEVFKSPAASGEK
#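 Cells expressing TRPV1 were dye-loaded with Fluo-8 and read kinetically: 10 s baseline, 3 min after compound (agonist portion), then 2 min after EC20 capsaicin (allosteric enhancer portion). Calcium-bound dye fluorescence at 480/520 nm.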
# ELG1 repair inh = blocks ELG1-dependent DNA repair in HEK293T cells | HEK293T ELG1-luciferase reporter, luminescence, 16 h; DNA damage induced by 5-fluorouridine | Potency, µM (highest dose often 46.1 µM), without a hit: at the highest dose activity change, negative = inhibition, usual class: inhibitors | 330,000 tested, 2.3% active | AID 504467; further: potency means the concentration at half of the fitted maximal effect; on the % scale 0 is the no-effect control and ±100 the full control effect; nearly all actives have a fitted effect of over 55% in size
#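 Cells (2,000 per well) received 5-fluorouridine plus test compound or DMSO and were incubated 16 hr at 37 °C, 5% CO2. Luciferase activity was read by luminescence 30 min after ONE-Glo addition; signal suppression marked inhibition of damage-induced ELG1 function.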
# Giardia killer = Giardia lamblia killing; 340,000 tested, 0.15% active; activity change, % at 7.66 µM, hits read low; Giardia lamblia trophozoite viability; AID 540267; in the data active means activity change below about -80%; inconclusive means between about -30% and that limit;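 further: parasites exposed to compound for two days anaerobically before the ATP read; on the % scale 0 is the no-effect control and ±100 the full control effect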
#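 Trophozoite viability was measured as ATP-dependent luminescence, read 15-30 min after reagent addition. Before that, parasites at 100 cells/well were exposed to compounds for 48 h, anaerobically, at 37 deg C.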
# TRPV1 agonist = human TRPV1 agonism | Q8NER1 | TRPV1-expressing cells, Fluo-8 calcium influx, agonist mode | activation, % at 8.33 µM | 320,000 tested, 0.19% active; in the data active means activation above about 80%; inconclusive means between about 30% and that limit; further: 0% is about no effect
#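 Cells expressing TRPV1 were dye-loaded with Fluo-8 and read kinetically: 10 s baseline, 3 min after compound (agonist portion), then 2 min after EC20 capsaicin (allosteric enhancer portion). Calcium-bound dye fluorescence at 480/520 nm.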
# FUS yeast rescue = FUS proteinopathy suppression in yeast; S. cerevisiae FUS-expressing, growth rescue, OD600, 24 h; Potency, µM (series often up to 76.6 µM), usual class: activators; 390,000 tested, 0.24% active; AID 1347120;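 further: potency means the concentration at half of the fitted maximal effect; plate controls were DMSO vehicle for no effect and reference control for full effect; nearly all actives have a fitted effect of over 55% in size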
#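 FUS-expressing yeast, raffinose-pregrown, induced in 2% galactose minimal medium at OD 0.005; compounds in a dilution series, 24hr at 30C. Growth restoration read as absorbance at 600 nm. CP55940 positive control, DMSO negative.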
# * hit, by the source's call; i = inactive; ? = inconclusive; / = no result given. Unless noted, the call rests on the fitted dose curve; in most records, active means well fitted curve in the direction sought with a large enough effect; inconclusive means small, poorly fitted or top-dose-only effect, or another doubt; inactive means no such curve, though single readings can be large; an effect the other way counts as inactive or inconclusive.
SMILES,TRPV1 PAM,ELG1 repair inh,Giardia killer,TRPV1 agonist,FUS yeast rescue
CCCCNS(=O)(=O)c1ccc(NC(=O)C(Sc2ccccc2)c2ccccc2)cc1 (configuration not stated),3,18µM*,-6,-6,i
CCn1c(O)c(N=NC(=O)c2ccc(CSc3nncn3C)cc2)c2ccccc21,1,?,-3,2,/
COc1ccccc1CNc1ncnc2c1c(-c1ccccc1)cn2-c1ccc(Br)cc1,/,/,/,/,i
CC(C)(C)c1ccc2c(c1)OC(C(=O)N/N=C\c1ccc[nH]1)CO2 (configuration not stated),9,-7%,-12,?,i
COc1ccc(CNC(=O)c2ccc3c(c2)NC(=O)C(CS(=O)(=O)Cc2ccccc2Cl)N3)cc1 (configuration not stated),/,/,/,/,i
Cc1ccc(CCNC(=O)c2ccc3c(=O)n(-c4ccccc4)c(=O)[nH]c3c2)cc1,/,/,/,/,i
CN(C(=O)COC(=O)/C=C/c1ccc2ccccc2n1)c1c(N)n(Cc2ccccc2)c(=O)[nH]c1=O,2,?,10,1,/
COc1ccc(/C=N/NC(=O)c2ccc(N)cc2)cc1Cn1cc([N+](=O)[O-])cn1,6,?,0,-6,i
COc1ccccc1N1CCN(C(=O)c2oc3c(c2C)C(=O)CC(C)(C)C3)CC1,-8,21µM*,-12,12,i
COc1cc2c(cc1OC)CN(CC(=O)Nc1ccccc1C(=O)NCc1ccccc1)CC2,-1,23µM*,3,4,i
CCN(Cc1nc2cc(Cl)ccc2c(=O)[nH]1)C(=O)c1cccc(NC(=O)c2cccs2)c1,4,16µM*,7,0,?
COc1cccc(/C=N/NC(=O)c2cnccn2)c1,-24,?,17,4,i
O=C(COc1cccc(NC(=O)c2cccc([N+](=O)[O-])c2)c1)c1ccc(F)cc1,3,?,2,1,i
Cc1sc2ncnc(N3CCC(C(=O)Nc4ccc(OC(F)F)c(Cl)c4)CC3)c2c1C,/,10µM*,-23,/,i
COc1ccc(OC)c(NC2c3ncccc3C(=O)N2Cc2ccco2)c1 (configuration not stated),23,-1%,-7,-3,35µM*
COc1cccc(-n2c(=O)c3c(C)c(C)sc3n(CC(=O)NCc3ccc(C)cc3)c2=O)c1,/,/,/,/,i
N#CCc1c(C#N)c(N)nc(N2CCN(Cc3ccc4c(c3)OCO4)CC2)c1C#N,-7,18µM*,-4,6,/
CCc1cccc(C)c1NC(=O)c1cnn(-c2ccc(OC)cc2)c1C1CCN(C(=O)OC(C)(C)C)CC1,/,/,/,/,22µM*
O=C(c1ccco1)N1N=C(c2ccc(Br)cc2)CC1c1ccco1 (configuration not stated),7,11µM*,30,1,i
O=C(C1CCN(S(=O)(=O)c2cccc3cccnc23)CC1)N1CCN(c2ccccn2)CC1,2,-18%,10,3,i
CCCC(C)NC(=O)CN(Cc1ccco1)S(=O)(=O)c1ccccc1 (configuration not stated),-15,17%,-20,19,i
O=S(=O)(c1ccc2c(c1)C(=NO)c1cc(S(=O)(=O)N3CCCCC3)ccc1-2)N1CCCCC1,-7,?,-16,12,i
COc1cc(-c2cc(OC)c3c(C)oc(C)c3c(=O)c2)ccc1OC(=O)c1ccccc1Cl,/,/,/,/,13µM*
COc1ccc([C@]23Cc4cc(OC)c(OC)cc4C(O2)C2=C(CC4(CCCCC4)OC2=O)O3)cc1,i,/,/,i,/
COc1ccc(NC(=O)c2cnn(-c3ccc(F)cc3F)c2C2CCN(C(=O)OC(C)(C)C)CC2)cc1Cl,/,/,/,/,13µM*
SMILES,TRPV1 PAM,ELG1 repair inh,Giardia killer,TRPV1 agonist,FUS yeast rescue
CCc1ccc2[nH]c(=O)c(CN(CCN(C)C)C(=S)NCc3ccco3)cc2c1,-22,-14%,26,?,i
O=C1N[C@@H](c2ccccc2)COC(=O)[C@@H](Cc2ccc(F)cc2)CC/C=C/C[C@H]1CC(=O)N(CCO)Cc1ccccc1,/,15µM*,8,/,?
COc1ccc(CCNc2nc(=S)[nH]c3cc(OC)c(OC)cc23)cc1OC,1,-4%,7,-1,i
COc1ccc(-n2cnc3ccccc32)cc1,-5,8.2µM*,-7,4,i
Cc1ccc(NC(=O)COc2ccc(N(C)C(=O)C(C)(C)C)cc2)cc1S(=O)(=O)N1CCCCC1,/,8.2µM*,4,/,?
CCn1c(C(=O)OC)cc2c1ccn2-c1ccc(F)cc1,-32,?,-5,2,i
Cc1nc2c(-c3ccccc3)c(C)nn2c(C)c1CCC(=O)NCc1ccc(F)cc1,/,/,/,/,i
COc1ccc(NC(=O)N(C)C[C@H]2Oc3c(NC(=O)c4ccncc4)cccc3C(=O)N([C@H](C)CO)C[C@@H]2C)cc1,/,15%,16,/,i
CSc1ccc(CCNC(=O)c2nn(C)c3c2CS(=O)(=O)c2ccccc2-3)cc1,0,26µM*,14,-1,i
CC(=O)c1sc(NC(=O)c2ccc(F)c(S(=O)(=O)N3CCOCC3)c2)nc1C,-6,23%,-5,1,i
COC(=O)[C@@]12C[C@@H](CC(=O)N3CCN(C(=O)C4CC4)CC3)C(=O)N(Cc3ccccc3)C1=CCC(C)(C)C2,/,/,/,/,i
Cc1ccc(-c2cc(-c3nnc(SCC(=O)Nc4ccccc4-c4ccccc4)n3N)[nH]n2)cc1,/,/,/,/,18µM*
Cc1cc(C(=O)COC(=O)c2cc(Cl)c(O)c(Cl)c2)c(C)n1C,7,?,2,-4,i
CCN(CC(=O)Nc1sc2c(c1C#N)CCCC2)Cc1nc2ccccc2c(=O)[nH]1,-5,15µM*,12,10,i
O=C(NCc1ccco1)c1ccc(Cn2c(SCc3ccc(F)cc3)nc3cccnc32)cc1,/,/,/,/,i
Clc1ccccc1-c1nn2c(-c3ccncc3)nnc2s1,-9,10µM*,-3,0,i
O=C(NCC(c1ccco1)N1CCN(c2ccc(F)cc2)CC1)c1ccc2c(c1)OCO2 (configuration not stated),5,?,30,-5,i
O=C(CCCCCNC(=O)c1ccccc1Br)N=Nc1c(O)[nH]c2ccccc12,0,9.2µM*,-9,-3,i
COC(=O)c1c(NC(=O)CN2CCN(C(=O)c3ccco3)CC2)c2c(C)cccc2n1C,-23,?,2,-2,i
Cc1cccc2cc(CN(Cc3cccs3)Cc3nnnn3Cc3ccccc3)c(=O)[nH]c12,3,18µM*,-2,1,?
Cc1cccc(-c2cc(C(=O)O)c3c(-c4ccc(F)cc4)[nH]nc3n2)c1,/,/,/,/,i
Cn1nc(CC(=O)Nc2cccc3ncccc23)c2ccccc2c1=O,1,7.3µM*,14,1,i
O=C(CSc1ccccc1C(=O)N1CCN(c2ccc([N+](=O)[O-])cc2)CC1)N1CCCC1,/,15µM*,-23,/,i
CC(C)Oc1ccc(CNC(=O)c2ccc3nc(C(C)C)oc3c2)cc1,/,/,/,/,i
